Reference: the antibiotic and cytotoxicity screens of Wong et al. (2023)
In all, about 39,000 compounds went through this assay and about 3,300 (8.5%) were called active. Only a selection was taken, and actives are over-represented in it overall.

Each compound was assayed on HepG2 (assay: cytotoxicity call (relative viability < 0.9)). Details: 10 µM.

Row | Compound | cytotoxicity call
1 | CC(C)CC#Cc1ccc2c(c1)O[C@@H](CN(C)S(=O)(=O)c1ccc(F)cc1)[C@H](C)CN([C@H](C)CO)S2(=O)=O | inactive
2 | COc1ccc(NC(=O)Nc2ccc3c(c2)C(=O)N([C@H](C)CO)C[C@@H](C)[C@@H](CN(C)C(=O)c2ccccc2)OCCCC[C@H](C)O3)cc1 | inactive
3 | COc1ccc(NC(=O)Nc2ccc3c(c2)C(=O)N([C@H](C)CO)C[C@H](C)[C@@H](CN(C)CC2CCCCC2)OCCCC[C@H](C)O3)cc1 | inactive
4 | C[C@@H]1CN([C@H](C)CO)C(=O)c2cccc(NC(=O)Nc3ccc(C(F)(F)F)cc3)c2O[C@@H]1CN(C)S(C)(=O)=O | inactive
5 | Cn1nc(CNc2ncccn2)c2c1CNCC2 | inactive
6 | CCCNC(=O)N1C[C@]2(CCN(CC2)S(=O)(=O)c2ccc(cc2)OC)c2c(n(c3cc(ccc23)OC)C)[C@H]1CO | inactive
7 | COc1ccc(CN(C)C[C@@H]2Oc3ccc(NC(=O)Nc4cccc5ccccc45)cc3C(=O)N([C@@H](C)CO)C[C@@H]2C)cc1 | inactive
8 | COc1ccc(CN(C)C[C@@H]2OCCCC[C@H](C)Oc3ccc(NC(=O)Nc4ccc(OC)cc4)cc3C(=O)N([C@H](C)CO)C[C@H]2C)cc1 | inactive
9 | CC(C)NC(=O)N(C)C[C@H]1Oc2ccc(NS(=O)(=O)c3ccc(Cl)cc3)cc2C(=O)N([C@H](C)CO)C[C@@H]1C | inactive
10 | CO[C@H]1C[C@@H]2CC[C@@H](C)[C@@](O)(O2)C(=O)C(=O)N2CCCC[C@H]2C(=O)O[C@H]([C@H](C)C[C@@H]2CC[C@@H](OC(=O)C(C)(CO)CO)[C@H](OC)C2)CC(=O)[C@H](C)/C=C(\C)[C@@H](O)[C@@H](OC)C(=O)[C@H](C)C[C@H](C)/C=C/C=C/C=C/1C | inactive
11 | NC[C@H]1CN(Cc2ccc(F)cc2)CCO1 | inactive
12 | C[C@H]1CCCCO[C@H](CN(C)C(=O)CCC(F)(F)F)[C@@H](C)CN([C@@H](C)CO)C(=O)c2cc(NS(=O)(=O)c3ccccc3)ccc2O1 | inactive
13 | COc1ccc2oc(C(C)=O)cc2c1 | inactive
14 | O=C(C[C@@H]1C[C@H]2c3cc(NS(=O)(=O)c4ccc(F)cc4)ccc3O[C@H]2[C@H](CO)O1)NCc1ccccc1F | inactive
15 | COc1ccc(S(=O)(=O)Nc2ccc3c(c2)CC(=O)N([C@@H](C)CO)C[C@H](C)[C@H](CN(C)S(=O)(=O)c2ccccc2)O3)cc1 | inactive
16 | C[C@@H]1CN([C@H](C)CO)S(=O)(=O)c2ccc(C#Cc3cccc(F)c3)cc2O[C@H]1CN(C)S(=O)(=O)c1cn(C)cn1 | inactive
17 | C[C@@H]1CN([C@@H](C)CO)C(=O)Cc2cc(NS(=O)(=O)c3ccc(F)cc3)ccc2O[C@@H]1CN(C)S(=O)(=O)c1ccc(F)cc1 | inactive
18 | C[C@H]1CN([C@@H](C)CO)C(=O)c2cccc(NC(=O)C3CCOCC3)c2O[C@H]1CN(C)C(=O)NC1CCCCC1 | inactive
19 | C[C@@H]1CN([C@@H](C)CO)C(=O)c2cc(NS(=O)(=O)c3ccc(Cl)cc3)ccc2O[C@@H](C)CCCCO[C@H]1CN(C)Cc1ccc(C(=O)O)cc1 | inactive
20 | COc1ccc2c3c([nH]c2c1)[C@H](CO)N(C[C@]13CCN(CC1)C(=O)c1ccccc1F)C(=O)Nc1ccc(cc1)F | inactive
21 | CC(C)NC(=O)N(C)C[C@H]1Oc2ccc(NS(=O)(=O)c3ccccc3)cc2CC(=O)N([C@@H](C)CO)C[C@H]1C | inactive
22 | C[C@H](CO)N1C[C@H](C)[C@@H](CN(C)Cc2ccncc2)Oc2c(NC(=O)c3cnccn3)cccc2C1=O | inactive
23 | CC(C)CC#Cc1ccc2c(c1)O[C@H](CN(C)C(=O)Cc1ccncc1)[C@H](C)CN([C@H](C)CO)S2(=O)=O | inactive
24 | COc1ccc(S(=O)(=O)Nc2ccc3c(c2)C(=O)N([C@@H](C)CO)C[C@@H](C)[C@@H](CN(C)C(=O)Nc2cccc4ccccc24)OCCCC[C@@H](C)O3)cc1 | inactive
25 | C[C@@H]1CN([C@@H](C)CO)C(=O)c2cccc(NC(=O)c3ccc(-c4nccs4)cc3)c2O[C@@H]1CN(C)Cc1ccc(Cl)c(Cl)c1 | active
26 | CN(C)c1ccc(C(=C2C=CC(=[N+](C)C)C=C2)c2ccc(N(C)C)cc2)cc1.[Cl-] | active
27 | Cn1c(=O)n2n(c1=O)[C@H](C1CC1)C=C1CN3[C@@H]([C@H](Cc4ccccc4)OC(=O)[C@@H]3Cc3ccc(N=[N+]=[N-])cc3)[C@@H]12 | inactive

Row | Compound | cytotoxicity call
28 | C[C@H]1CCCCO[C@H](CN(C)S(=O)(=O)c2ccc(F)cc2)[C@@H](C)CN([C@@H](C)CO)C(=O)c2cc(NC(=O)c3ccccc3)ccc2O1 | active
29 | Cc1ccc(S(=O)(=O)Nc2ccc3c(c2)C(=O)N([C@H](C)CO)C[C@H](C)[C@H](CN(C)C(=O)Nc2ccc(F)cc2)OCCCC[C@H](C)O3)cc1 | inactive
30 | C[C@H]1CN([C@@H](C)CO)S(=O)(=O)c2ccc(C#Cc3ccncc3)cc2O[C@H]1CN(C)C(=O)C1CCCCC1 | inactive
31 | CCCc1ccc2c(c1)CNCCC2 | inactive
32 | C[C@@H]1CN([C@@H](C)CO)C(=O)c2cc(NS(=O)(=O)c3ccc(Cl)cc3)ccc2O[C@@H](C)CCCCO[C@@H]1CN(C)Cc1ccccc1 | active
33 | O=C(/C=C/c1ccc(O)c(O)c1)O[C@@H]1C[C@](O)(C(=O)O)C[C@@H](O)[C@H]1O | inactive
34 | C[C@H](CO)N1C[C@H](C)[C@H](CN(C)Cc2ccc(C(F)(F)F)cc2)Oc2ccc(NC(=O)Nc3ccc4c(c3)OCO4)cc2CC1=O | inactive
35 | C[C@H](CO)N1C[C@H](C)[C@H](CN(C)S(=O)(=O)c2ccccc2)Oc2ccc(NC(=O)c3ccncc3)cc2C1=O | inactive
36 | CC(C)CC#Cc1ccc2c(c1)O[C@H](CN(C)C(=O)c1ccccn1)[C@@H](C)CN([C@@H](C)CO)S2(=O)=O | inactive
37 | Nc1nc2c(ncn2COCCO)c(=O)[nH]1 | inactive
38 | COc1ccc(S(=O)(=O)N(C)C[C@H]2OCCCC[C@H](C)Oc3ccc(NC(=O)C4CCCCC4)cc3C(=O)N([C@@H](C)CO)C[C@H]2C)cc1 | inactive
39 | C[C@@H]1CN([C@@H](C)CO)C(=O)c2cc(NC(=O)Nc3ccccc3)ccc2O[C@@H](C)CCCCO[C@@H]1CN(C)CC1CCCCC1 | active
40 | C[C@@H]1CC[C@]2(C(=O)O[C@@H]3O[C@H](CO)[C@@H](O)[C@H](O)[C@H]3O)CC[C@]3(C)C(=CC[C@H]4[C@@]5(C)C[C@@H](O)[C@H](O)[C@@](C)(CO)[C@@H]5CC[C@]43C)[C@@H]2[C@]1(C)O | inactive
41 | CO[C@@H]1CN(C)C(=O)c2cc(NS(=O)(=O)CC(F)(F)F)ccc2OC[C@@H](C)N(Cc2ccccn2)C[C@H]1C | inactive
42 | C[C@@H]1CN([C@@H](C)CO)C(=O)c2cccc(NC(=O)c3cnccn3)c2O[C@H]1CN(C)Cc1ccccc1 | inactive
43 | Cc1noc(C)c1NC(=O)N(C)C[C@@H]1Oc2ccc(NC(=O)c3ccncc3)cc2C(=O)N([C@H](C)CO)C[C@H]1C | inactive
44 | C[C@H](CO)N1C[C@H](C)[C@H](CN(C)CC2CCCCC2)Oc2ccc(NC(=O)Cc3cn(C)c4ccccc34)cc2CC1=O | inactive
45 | COc1ccc(CN(C)C[C@H]2OCCCC[C@H](C)Oc3ccc(NC(=O)Nc4ccc(F)cc4)cc3C(=O)N([C@H](C)CO)C[C@H]2C)cc1 | active
46 | C[C@@H]1CN([C@H](C)CO)C(=O)Cc2cc(NS(=O)(=O)c3ccc(Cl)cc3)ccc2O[C@H]1CN(C)Cc1ccc(Oc2ccccc2)cc1 | active
47 | C[C@H]1CN([C@@H](C)CO)C(=O)Cc2cc(NC(=O)Nc3ccc4c(c3)OCO4)ccc2O[C@H]1CN(C)Cc1ccc(-c2ccccc2)cc1 | inactive
48 | C[C@H](CO)N1C[C@H](C)[C@H](CN(C)S(=O)(=O)c2cn(C)cn2)Oc2ncc(C#CCN(C)C)cc2C1=O | inactive
49 | O=C(O)C=Cc1ccc(Cn2ccnc2)cc1 | active
50 | C[C@H]1CCCCO[C@H](CN(C)C(=O)Nc2cccc3ccccc23)[C@@H](C)CN([C@@H](C)CO)C(=O)c2cc(NS(C)(=O)=O)ccc2O1 | inactive
51 | C[C@@H]1CN([C@@H](C)CO)C(=O)Cc2cc(NC(=O)Nc3ccc(F)cc3)ccc2O[C@@H]1CN(C)Cc1ccc(C(=O)Nc2ccccc2N)cc1 | active
52 | O=C(C[C@@H]1C[C@@H]2c3cc(NS(=O)(=O)c4ccc(F)cc4)ccc3O[C@@H]2[C@H](CO)O1)NCc1ccc(Oc2ccccc2)cc1 | inactive
53 | COc1ccc(-c2cnc3c(c2)C(=O)N([C@@H](C)CO)C[C@H](C)[C@@H](CN(C)C(=O)Cc2ccccn2)O3)cc1 | inactive
54 | C[C@@H]1CCCCO[C@H](CN(C)CC2CCCCC2)[C@H](C)CN([C@@H](C)CO)C(=O)c2cc(NC(=O)NC3CCCCC3)ccc2O1 | inactive

Row | Compound | cytotoxicity call
55 | COc1ccccc1-c1ccc2c(c1)O[C@@H](CN(C)C(=O)c1ccncc1)[C@H](C)CN([C@@H](C)CO)S2(=O)=O | inactive
56 | C[C@@H]1CCCCO[C@H](CN(C)S(=O)(=O)c2cn(C)cn2)[C@@H](C)CN([C@@H](C)CO)C(=O)c2cc(N(C)C)ccc2O1 | inactive
57 | C[C@H]1CN([C@@H](C)CO)C(=O)c2cc(NC(=O)Cn3cnnn3)ccc2O[C@H]1CN(C)C(=O)Nc1ccccc1 | active
58 | CC(=O)N(O)CCCCCNC(=O)CCC(=O)N(O)CCCCCNC(=O)CCC(=O)N(O)CCCCCN.CS(=O)(=O)O | active
59 | N[C@@H](Cc1ccc(Cl)cc1)C(=O)O | inactive
60 | C[C@@H]1CN([C@H](C)CO)C(=O)c2cc(NC(=O)CCCN(C)C)ccc2O[C@H]1CN(C)Cc1ccc(Oc2ccccc2)cc1 | active
61 | C[C@@H]1CCCCO[C@@H](CN(C)Cc2ccccc2)[C@@H](C)CN([C@@H](C)CO)C(=O)c2cc(NC(=O)Nc3ccc(C(F)(F)F)cc3)ccc2O1 | active
62 | COc1cccc(NC(=O)N[C@H]2CC[C@H](CC(=O)N3CCN(C)CC3)O[C@H]2CO)c1 | inactive
63 | COc1cccc([C@@H](N)c2ccccc2)c1 | inactive
64 | COc1ccc(CN(C)C[C@H]2OCCCC[C@H](C)Oc3ccc(NC(=O)CCC(F)(F)F)cc3C(=O)N([C@H](C)CO)C[C@H]2C)cc1 | active
65 | CN(C)CCCNC(=O)C[C@@H]1CC[C@H]2[C@@H](COC[C@@H](O)CN2S(=O)(=O)c2ccc(F)cc2)O1 | inactive
66 | COc1cc(/C=C/C(=O)NCCCNC(=O)/C=C/c2cc(OC)c(OC)c(OC)c2)cc(OC)c1OC | inactive
67 | CC(=O)N1Cc2cc(C(=O)NCC(F)(F)F)nc(-c3cccc(-c4cc5ccccc5o4)c3)c2[C@H]1CCO | inactive
68 | C[C@@H]1CN([C@H](C)CO)C(=O)Cc2cc(NC(=O)Nc3cccc4ccccc34)ccc2O[C@@H]1CN(C)Cc1ccc2c(c1)OCO2 | active
69 | C[C@H]1CN([C@@H](C)CO)C(=O)c2cc(Br)cnc2O[C@@H]1CN(C)S(=O)(=O)c1cn(C)cn1 | inactive
70 | COc1ccc(NC(=O)Nc2ccc3c(c2)C(=O)N([C@@H](C)CO)C[C@H](C)[C@H](CN(C)S(=O)(=O)c2ccc(C)cc2)OCCCC[C@H](C)O3)cc1 | active
71 | Cc1noc(C)c1S(=O)(=O)Nc1cccc2c1O[C@@H](CN(C)C(=O)Nc1ccccc1)[C@@H](C)CN([C@H](C)CO)C2=O | inactive
72 | COc1ccc2c3c([nH]c2c1)[C@H](CO)N(Cc1ccc(cc1)Cl)C[C@]13CCN(CC1)Cc1nccs1 | inactive
73 | Cc1noc(C)c1NC(=O)Nc1ccc2c(c1)C(=O)N([C@H](C)CO)C[C@@H](C)[C@H](CN(C)Cc1ccncc1)OCCCC[C@H](C)O2 | inactive
74 | COC(=O)[C@H]1C2C(=O)N(C3CC3)C[C@]23C=C[C@H]1O3 (some centres undefined) | inactive
75 | C[C@@H]1CCCCO[C@@H](CN(C)S(=O)(=O)c2ccccc2)[C@H](C)CN([C@H](C)CO)C(=O)c2cc(NS(C)(=O)=O)ccc2O1 | inactive
76 | C[C@@H]1CN([C@H](C)CO)C(=O)c2cccc(NS(C)(=O)=O)c2O[C@@H]1CN(C)C(=O)Nc1ccc2c(c1)OCO2 | inactive
77 | Cc1noc(C)c1S(=O)(=O)Nc1cccc2c1O[C@H](CN(C)S(C)(=O)=O)[C@H](C)CN([C@H](C)CO)C2=O | inactive
78 | O=C(C[C@@H]1CC[C@@H]2[C@H](COC[C@H](O)CN2S(=O)(=O)c2cccc(Cl)c2)O1)NCc1ccc2c(c1)OCO2 | inactive
79 | COc1ccc(S(=O)(=O)Nc2ccc3c(c2)C(=O)N([C@H](C)CO)C[C@H](C)[C@H](CN(C)S(=O)(=O)c2ccc(F)cc2)O3)cc1 | inactive
